PubChem BioAssay (Tox21)
Results filed as inconclusive are left out. Where a call stands in place of a potency, no number is given. Where a structure was tested more than once in an assay, its records may differ in their call. Calls of active or inactive are those of the source. Unless noted, the call rests on the fitted dose curve; in most records, active means well fitted curve in the direction sought with a large enough effect in the repeat runs; inconclusive means weak or mixed curves; inactive means no such curve, though single readings can be large; an effect the other way counts as inactive or inconclusive.

Tests used:
[1] = qHTS assay to identify aromatase inhibitors - cell viability counter screen (AID 743084);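 further: cells stimulated with testosterone during compound exposure; nearly all actives have a fitted effect of over 55% in size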
[2] = target: Aryl hydrocarbon receptor (Homo sapiens) (UniProt P35869); test: qHTS assay to identify small molecule that activate the aryl hydrocarbon receptor (AhR) signaling pathway (AID 743085); further: nearly all actives have a fitted effect of over 15% in size; further: potency means the concentration at half of the fitted maximal effect;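 on activation: HG2L7.5c1 human HepG2 liver cells with stably integrated DRE-driven firefly reporter; series mostly up to about 70 µM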
Chain of Aryl hydrocarbon receptor (Homo sapiens) (P35869 whole entry, looked up): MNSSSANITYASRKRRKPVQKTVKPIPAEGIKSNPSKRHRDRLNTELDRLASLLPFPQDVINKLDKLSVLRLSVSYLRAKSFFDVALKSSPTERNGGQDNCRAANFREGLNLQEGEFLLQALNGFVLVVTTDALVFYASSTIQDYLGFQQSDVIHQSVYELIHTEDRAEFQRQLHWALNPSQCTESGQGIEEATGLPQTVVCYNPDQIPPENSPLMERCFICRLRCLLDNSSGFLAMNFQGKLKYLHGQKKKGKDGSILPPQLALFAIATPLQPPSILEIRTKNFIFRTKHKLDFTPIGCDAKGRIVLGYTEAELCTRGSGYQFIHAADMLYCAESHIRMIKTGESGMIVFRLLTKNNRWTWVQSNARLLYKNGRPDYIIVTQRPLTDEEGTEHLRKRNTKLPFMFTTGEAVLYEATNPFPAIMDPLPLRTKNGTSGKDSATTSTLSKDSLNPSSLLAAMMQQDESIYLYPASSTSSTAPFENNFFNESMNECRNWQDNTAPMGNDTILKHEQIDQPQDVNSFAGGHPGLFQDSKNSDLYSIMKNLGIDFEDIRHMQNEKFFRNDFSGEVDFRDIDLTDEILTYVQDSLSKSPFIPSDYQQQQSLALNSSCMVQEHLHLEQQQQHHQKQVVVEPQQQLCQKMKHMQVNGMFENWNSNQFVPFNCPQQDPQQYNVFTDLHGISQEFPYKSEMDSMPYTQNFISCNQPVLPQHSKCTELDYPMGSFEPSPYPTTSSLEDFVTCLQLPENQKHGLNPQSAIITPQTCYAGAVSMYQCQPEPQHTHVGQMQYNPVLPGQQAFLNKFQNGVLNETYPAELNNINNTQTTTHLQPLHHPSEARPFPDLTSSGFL
Outline: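 Stably transfected human liver carcinoma cells (HG2L7.5c1; 20 DRE-firefly luciferase) were incubated 5 h, dosed, and kept 24 h at 37C. Agonism was scored from increased luciferase luminescence.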

[3] = qHTS assay to identify small molecule that activate the aryl hydrocarbon receptor (AhR) signaling pathway - cell viability counter screen (AID 743086);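 further: HepG2 liver cells carrying the AhR DRE luciferase reporter; series mostly up to about 70 µM; nearly all actives have a fitted effect of over 45% in size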
Outline: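 Cytotoxicity counter screen: CellTiter-Fluor signal (30 min, 37 C) in 4000 HepG2 cells/well carrying the DRE-luciferase reporter, following 24 h compound exposure at 37 C.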

[4] = target: Peroxisome proliferator-activated receptor gamma (Homo sapiens) (UniProt P37231); test: qHTS assay to identify small molecule agonists of the peroxisome proliferator-activated receptor gamma (PPARg) signaling pathway (AID 743094; active means well fitted activation curve with a large enough effect in the signal ratio in the repeat runs, not every such curve was filed as active; the % refers to the signal ratio)
Chain of Peroxisome proliferator-activated receptor gamma (Homo sapiens) (P37231 whole entry, looked up): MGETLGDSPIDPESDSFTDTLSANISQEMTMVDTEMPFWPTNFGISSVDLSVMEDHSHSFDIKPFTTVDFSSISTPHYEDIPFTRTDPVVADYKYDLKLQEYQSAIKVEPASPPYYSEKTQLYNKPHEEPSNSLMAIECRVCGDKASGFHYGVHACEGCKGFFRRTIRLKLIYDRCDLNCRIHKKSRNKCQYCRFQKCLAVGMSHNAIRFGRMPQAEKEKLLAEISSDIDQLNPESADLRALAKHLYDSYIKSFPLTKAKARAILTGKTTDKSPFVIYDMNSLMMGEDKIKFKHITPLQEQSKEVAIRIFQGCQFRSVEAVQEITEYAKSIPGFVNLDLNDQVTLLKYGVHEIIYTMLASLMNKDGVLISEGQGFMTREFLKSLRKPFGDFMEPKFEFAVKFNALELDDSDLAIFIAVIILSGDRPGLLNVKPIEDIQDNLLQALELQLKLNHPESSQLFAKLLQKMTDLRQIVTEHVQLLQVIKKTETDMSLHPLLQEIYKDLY
Outline: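 Cells from the PPARg UAS-bla HEK293H line are plated and incubated 5 h at 37C. Compounds in DMSO are pinned in and left 17 h at 37C. LiveBLAzer B/G substrate is then added for 1 h at room temperature before fluorescence is measured.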

[5] = qHTS assay to identify small molecule antagonists of the peroxisome proliferator-activated receptor gamma (PPARg) signaling pathway - cell viability counter screen (AID 743194); further: nearly all actives have a fitted effect of over 55% in size
Outline: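 Viability was measured as CellTiter-Glo luminescence in GeneBLAzer PPARg UAS-bla HEK293H cells. These cells had been exposed 17 h at 37 C to compounds together with rosiglitazone at 50 nM final, with the beta-lactamase readout taken in the same wells.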

[6] = qHTS assay for small molecule agonists of the antioxidant response element (ARE) signaling pathway - cell viability counter screen (AID 743203; calls by dose curve; further: nearly all actives have a fitted effect of over 55% in size)
Outline: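 Cytotoxicity was tested in parallel with the ARE reporter screen. ARE-bla HepG2 cells were exposed to compounds for 16 hrs, and viability was taken from CellTiter-Glo luminescence.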

[7] = qHTS assay for small molecule activators of the heat shock response signaling pathway - cell viability counter screen (AID 743209); further: nearly all actives have a fitted effect of over 50% in size
Outline: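 Cytotoxicity counter screen run in parallel with the HSE beta-lactamase reporter, using the same wells. HeLa HSE-bla cells received compound for 5 h at 37 C; ATP-based CellTiter-Glo luminescence was measured after 30 min at room temperature.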

[8] = qHTS assay for small molecule activators of the heat shock response signaling pathway (AID 743210; active means well fitted activation curve with a large enough effect in the signal ratio in the repeat runs, with a control signal flat, not every such curve was filed as active; the % refers to the signal ratio;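 further: HeLa cells with beta-lactamase reporter driven by heat shock elements; series mostly up to about 63 µM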)
Outline: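 Fluorescence from a cleaved B/G FRET substrate (2.5 h, room temp) reports HSE-driven beta-lactamase in HeLa cells treated 5 h at 37 C with DMSO-dissolved compounds.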

[9] = qHTS assay to identify small molecule agonists of the peroxisome proliferator-activated receptor delta (PPARd) signaling pathway - cell viability counter screen (AID 743211); further: nearly all actives have a fitted effect of over 55% in size
Outline: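 In the same wells used for beta-lactamase reporter measurement, cytotoxicity is scored by CellTiter-Glo. HEK293H PPARd-bla cells receive compound for 17 h at 37C following a 5 h settling period.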

[10] = target: Peroxisome proliferator-activated receptor delta (Homo sapiens) (UniProt Q03181); test: qHTS assay to identify small molecule agonists of the peroxisome proliferator-activated receptor delta (PPARd) signaling pathway (AID 743212; calls by dose curve)
Chain of Peroxisome proliferator-activated receptor delta (Homo sapiens) (Q03181 whole entry, looked up): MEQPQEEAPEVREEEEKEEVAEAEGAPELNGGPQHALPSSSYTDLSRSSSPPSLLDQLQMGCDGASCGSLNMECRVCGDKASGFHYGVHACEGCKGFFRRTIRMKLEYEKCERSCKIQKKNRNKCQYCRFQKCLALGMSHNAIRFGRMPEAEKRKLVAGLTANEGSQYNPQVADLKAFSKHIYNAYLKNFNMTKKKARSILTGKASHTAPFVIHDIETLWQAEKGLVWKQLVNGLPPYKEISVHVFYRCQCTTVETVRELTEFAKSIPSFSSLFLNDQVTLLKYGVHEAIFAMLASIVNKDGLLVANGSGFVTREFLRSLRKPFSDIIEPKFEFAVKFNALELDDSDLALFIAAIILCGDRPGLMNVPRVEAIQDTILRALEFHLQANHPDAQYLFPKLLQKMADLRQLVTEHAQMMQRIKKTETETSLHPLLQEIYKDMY
Outline: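 Steps: seed PPARd-bla HEK293H cells; incubate 5 h, 37 C, 5% CO2; add compounds in DMSO; incubate, 37 C; add LiveBLAzer B/G FRET substrate; hold 2 h at room temperature; measure fluorescence.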

[11] = qHTS assay to identify small molecule antagonists of the peroxisome proliferator-activated receptor delta (PPARd) signaling pathway - cell viability counter screen (AID 743213); further: nearly all actives have a fitted effect of over 50% in size
Outline: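 Same-well viability: cells pre-incubated 5 h, dosed with compound plus 300 nM L165041, kept 17 h at 37 C, FRET substrate 2 h RT, then CellTiter-Glo 30 min RT and luminescence.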

[12] = qHTS assay to identify small molecule agonists of the farnesoid-X-receptor (FXR) signaling pathway - cell viability counter screen (AID 743218); further: nearly all actives have a fitted effect of over 45% in size
Outline: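 Cells were seeded, left 5 h at 37 C and 5% CO2, then dosed with compound in DMSO for 16 h. After the beta-lactamase FRET read, CellTiter-Glo was added and luminescence measured 30 min later.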

[13] = qHTS assay to identify small molecule antagonists of the farnesoid-X-receptor (FXR) signaling pathway - cell viability counter screen (AID 743221; active means well fitted cell-killing curve with a large enough effect in the repeat runs, not every such curve was filed as active; further: nearly all actives have a fitted effect of over 50% in size)
Outline: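 Here viability was scored by luminescence after CellTiter-Glo addition to wells already read for beta-lactamase. Prior treatment: compound plus CDCA (50 uM final), 16 h, 37 C, HEK 293T FXR-bla cells.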

[14] = target: Vitamin D3 receptor (Homo sapiens) (UniProt P11473); test: qHTS assay to identify small molecule agonists of the vitamin D receptor (VDR) signaling pathway (AID 743222; calls by dose curve)
Chain of Vitamin D3 receptor (Homo sapiens) (P11473 whole entry, looked up): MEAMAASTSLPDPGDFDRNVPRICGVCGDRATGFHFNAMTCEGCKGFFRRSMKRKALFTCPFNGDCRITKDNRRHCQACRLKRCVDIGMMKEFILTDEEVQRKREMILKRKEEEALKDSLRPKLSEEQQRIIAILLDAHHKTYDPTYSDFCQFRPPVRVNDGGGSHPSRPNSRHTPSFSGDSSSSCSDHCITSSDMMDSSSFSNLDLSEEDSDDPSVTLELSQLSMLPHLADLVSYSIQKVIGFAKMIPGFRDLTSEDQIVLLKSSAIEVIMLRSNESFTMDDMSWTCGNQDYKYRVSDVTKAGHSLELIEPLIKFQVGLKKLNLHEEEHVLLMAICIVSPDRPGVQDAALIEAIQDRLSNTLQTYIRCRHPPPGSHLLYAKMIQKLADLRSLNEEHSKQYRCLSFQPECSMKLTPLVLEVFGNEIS
Outline: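 Cells carrying a VDR-driven beta-lactamase reporter are seeded at 2,000 per well and rested 4 h. Compounds in DMSO are added for 16 h at 37C, and FRET substrate fluorescence is measured after 2 h at room temperature.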

[15] = target: Vitamin D3 receptor (Homo sapiens) (UniProt P11473); test: qHTS assay to identify small molecule antagonists of the vitamin D receptor (VDR) signaling pathway (AID 743223; active means well fitted inhibition curve with a large enough effect in the signal ratio in the repeat runs, not every such curve was filed as active; the % refers to the signal ratio)
Outline: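 Inhibition of agonist-driven VDR signalling is scored in VDR-bla cells: 3 nM final 1alpha,25-dihydroxyvitamin D3 plus compound, 16 h at 37C, then beta-lactamase detection by FRET substrate fluorescence after 2 h.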

[16] = target: Peroxisome proliferator-activated receptor delta (Homo sapiens) (UniProt Q03181); test: qHTS assay to identify small molecule antagonists of the peroxisome proliferator-activated receptor delta (PPARd) signaling pathway (AID 743215; active means well fitted inhibition curve with a large enough effect in the signal ratio in the repeat runs, not every such curve was filed as active; the % refers to the signal ratio;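 further: cells stimulated with agonist L165041 at 300 nM final during compound exposure; series mostly up to about 62 µM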)
Outline: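 Cells: HEK293H with a UAS-driven beta-lactamase reporter responsive to PPARd. Compounds were co-added with L165041 (300 nM, final) and incubated 17 h at 37 C before a 2 h room-temperature FRET substrate step and fluorescence reading.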

[17] = target: Bile acid receptor (Homo sapiens) (UniProt Q96RI1); test: qHTS assay to identify small molecule agonists of the farnesoid-X-receptor (FXR) signaling pathway (AID 743220; active means well fitted activation curve with a large enough effect in the signal ratio in the repeat runs, not every such curve was filed as active; the % refers to the signal ratio)
Chain of Bile acid receptor (Homo sapiens) (Q96RI1 whole entry, looked up): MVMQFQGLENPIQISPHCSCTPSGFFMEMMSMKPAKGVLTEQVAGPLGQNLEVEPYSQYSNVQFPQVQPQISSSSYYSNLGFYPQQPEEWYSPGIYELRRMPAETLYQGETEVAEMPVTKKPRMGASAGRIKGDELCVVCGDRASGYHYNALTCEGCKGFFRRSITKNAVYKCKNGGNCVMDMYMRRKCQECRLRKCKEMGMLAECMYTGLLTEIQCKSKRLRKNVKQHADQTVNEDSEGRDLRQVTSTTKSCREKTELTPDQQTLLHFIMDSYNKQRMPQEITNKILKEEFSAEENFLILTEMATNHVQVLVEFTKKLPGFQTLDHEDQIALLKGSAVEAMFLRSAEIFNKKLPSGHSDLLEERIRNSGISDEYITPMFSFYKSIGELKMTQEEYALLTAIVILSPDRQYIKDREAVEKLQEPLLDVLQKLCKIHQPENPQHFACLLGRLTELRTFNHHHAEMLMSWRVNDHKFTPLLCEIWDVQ
Outline: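 FXR-UAS-bla HEK 293T cells carrying a UAS-driven beta-lactamase reporter were plated for 5 h at 37C/5% CO2, then exposed to DMSO-dissolved Tox21 10K compounds for 16 h at 37C. A LiveBLAzer B/G FRET substrate was loaded for 2 h at room temperature before fluorescence reading.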

[18] = qHTS assay for small molecule agonists of the antioxidant response element (ARE) signaling pathway (AID 743202; active means well fitted activation curve with a large enough effect in the signal ratio in the repeat runs, not every such curve was filed as active; the % refers to the signal ratio)
Outline: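 Beta-lactamase reporter activity, read as fluorescence intensity, reflects ARE/Nrf2 pathway induction in HepG2 cells after 16 h compound exposure at 37 C; substrate loading was 2 h at room temperature.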

[19] = target: Peroxisome proliferator-activated receptor gamma (Homo sapiens) (UniProt P37231); test: qHTS assay to identify small molecule antagonists of the peroxisome proliferator-activated receptor gamma (PPARg) signaling pathway (AID 743191; calls by dose curve; further: series mostly up to about 63 µM; nearly all actives have a fitted effect of over 30% in size)
Outline: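 Beta-lactamase reporter under UAS control in HEK293H PPARg-bla cells; compound treatment 17 h at 37C. Read-out: fluorescence intensity after 1 h room-temperature incubation with LiveBLAzer B/G FRET substrate.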

Row | Structure (SMILES) | Potency [1] | Potency [2] | outcome [3] | outcome [4] | outcome [5] | Potency [6] | Potency [7] | Potency [8] | Potency [9] | outcome [10] | outcome [11] | Potency [12] | Potency [13] | outcome [14] | outcome [15] | outcome [16] | outcome [17] | Potency [18] | Potency [19]
1 | CC12CC1(C)C(=O)N(c1cc(Cl)cc(Cl)c1)C2=O (configuration not stated) | inactive | 27.2 µM (active) and inactive | inactive | inactive | inactive | inactive | inactive | inactive | inactive | inactive | inactive | inactive | inactive | inactive | inactive |  |  |  | 
2 | C=CC(=O)OCCCCCC(C)C | inactive | inactive | inactive | inactive | inactive | inactive | inactive | inactive | inactive | inactive | inactive | inactive | inactive | inactive | inactive | inactive | inactive |  | 
3 | C[C@]12CC[C@H](O)CC1=CC[C@@H]1[C@@H]2CC[C@]2(C)C(=O)CC[C@@H]12 | inactive | inactive | inactive | inactive | inactive | inactive | inactive | inactive | inactive | inactive | inactive | inactive | inactive |  |  |  |  |  | 
4 | CNC(=O)O/N=C(\SC)C(=O)N(C)C | inactive | inactive | inactive | inactive | inactive |  | inactive | inactive | inactive | inactive | inactive | inactive | inactive | inactive | inactive | inactive |  | inactive | 
5 | Nc1ncc([N+](=O)[O-])s1 | inactive | inactive | inactive | inactive | inactive |  | inactive | inactive | inactive | inactive | inactive | inactive | inactive | inactive | inactive | inactive | inactive |  | 
6 | CCOC(=O)CC(SP(=O)(OC)OC)C(=O)OCC (configuration not stated) | inactive | inactive | inactive | inactive | inactive | inactive | inactive | inactive | inactive | inactive | inactive | inactive | inactive |  |  | inactive | inactive |  | 
7 | Cc1cc(O)ccc1Cl | inactive | inactive | inactive | inactive | inactive | inactive | inactive | inactive | inactive | inactive | inactive | inactive | inactive | inactive | inactive | inactive | inactive |  | 
8 | CNC(=O)O/N=C/C(C)(C)S(C)(=O)=O | inactive | inactive | inactive | inactive | inactive | inactive | inactive | inactive | inactive |  | inactive | inactive | inactive |  |  |  |  |  | 
9 | CCOc1ccc(N)cc1 | inactive | 48.7 µM (active) and inactive | inactive |  | inactive | inactive | inactive | inactive | inactive | inactive | inactive | inactive | inactive | inactive | inactive | inactive | inactive |  | 
10 | O=[N+]([O-])c1ccc(Cl)cc1 | inactive | inactive | inactive |  | inactive | inactive | inactive | inactive | inactive |  | inactive | inactive | inactive | inactive | inactive |  |  | inactive | 
11 | Clc1cnc(Oc2ccc(Oc3ncc(Cl)cc3Cl)cc2)c(Cl)c1 | inactive | inactive | inactive | inactive | inactive |  | inactive | inactive | inactive | inactive | inactive |  | inactive | inactive | inactive | inactive | inactive |  | 
12 | [N-]=[N+]=CC(=O)OC[C@H](N)C(=O)O |  |  | inactive |  | inactive | inactive | inactive |  | inactive | inactive | inactive | inactive | inactive | inactive | inactive | inactive | inactive | inactive | 
13 | Cc1cc(Cl)ccc1OC(C)C(=O)O (configuration not stated) | inactive | inactive | inactive |  | inactive |  | inactive | inactive | inactive | inactive | inactive | inactive | inactive |  |  | inactive |  |  | 
14 | Oc1ccc(Cl)cc1 | inactive | inactive | inactive |  | inactive | inactive | inactive | inactive | inactive |  | inactive | inactive | inactive | inactive | inactive |  |  |  | 
15 | OCCCCO | inactive | inactive | inactive |  | inactive | inactive | inactive | inactive | inactive |  | inactive | inactive | inactive | inactive | inactive |  | inactive | inactive | 
16 | CCCCCCCCCCCCCCCCCC(=O)O | inactive |  | inactive |  | inactive |  | inactive |  | inactive |  | inactive | inactive | inactive |  |  |  |  | inactive | 
17 | Nc1cccc(Cl)c1 | inactive |  | inactive | inactive | inactive | inactive | inactive |  | inactive | inactive | inactive | inactive | inactive | inactive | inactive | inactive | inactive |  | inactive
18 | C=CC(=O)OCC(CC)CCCC (configuration not stated) | inactive | inactive | inactive |  | inactive |  | inactive | inactive | inactive |  | inactive | inactive | inactive | inactive |  |  |  | inactive | 
19 | Cc1cccc(N)c1 | inactive |  | inactive | inactive | inactive | inactive | inactive | inactive | inactive | inactive | inactive | inactive | inactive | inactive | inactive | inactive |  |  | 
